According to ChEMBL document CHEMBL1961873, “Compounds: GSK PKIS; Assays: Nanosyn kinase panel” (2012):
“And” between values parts separate entries of the source, which are not always exact repeats. Equal values may be shown once.

Assays:
[1] = target: Platelet-derived growth factor receptor beta (Homo sapiens) (UniProt P09619); settings: at 1 µM;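 further: each value is a mean percent inhibition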
[2] = target: Tyrosine-protein kinase FRK (Homo sapiens) (UniProt P42685); settings: at 0.1 µM
[3] = target: Tyrosine-protein kinase FRK (Homo sapiens) (UniProt P42685); settings: at 1 µM
[4] = target: Protein-tyrosine kinase 2-beta (Homo sapiens) (UniProt Q14289); settings: at 0.1 µM
[5] = target: Protein-tyrosine kinase 2-beta (Homo sapiens) (UniProt Q14289); settings: at 1 µM
[6] = target: Proto-oncogene tyrosine-protein kinase receptor Ret (Homo sapiens) (UniProt P07949); settings: at 0.1 µM
[7] = target: Proto-oncogene tyrosine-protein kinase receptor Ret (Homo sapiens) (UniProt P07949); settings: at 1 µM
[8] = tested on: Proto-oncogene tyrosine-protein kinase receptor Ret (Homo sapiens), P07949 [V804L]; settings: at 0.1 µM
[9] = tested on: Proto-oncogene tyrosine-protein kinase receptor Ret (Homo sapiens), P07949 [V804L]; settings: at 1 µM
[10] = tested on: Proto-oncogene tyrosine-protein kinase receptor Ret (Homo sapiens), P07949 [Y791F]; settings: at 0.1 µM
Sequence of Proto-oncogene tyrosine-protein kinase receptor Ret (Homo sapiens), P07949 [Y791F] (P07949 whole entry Y791F): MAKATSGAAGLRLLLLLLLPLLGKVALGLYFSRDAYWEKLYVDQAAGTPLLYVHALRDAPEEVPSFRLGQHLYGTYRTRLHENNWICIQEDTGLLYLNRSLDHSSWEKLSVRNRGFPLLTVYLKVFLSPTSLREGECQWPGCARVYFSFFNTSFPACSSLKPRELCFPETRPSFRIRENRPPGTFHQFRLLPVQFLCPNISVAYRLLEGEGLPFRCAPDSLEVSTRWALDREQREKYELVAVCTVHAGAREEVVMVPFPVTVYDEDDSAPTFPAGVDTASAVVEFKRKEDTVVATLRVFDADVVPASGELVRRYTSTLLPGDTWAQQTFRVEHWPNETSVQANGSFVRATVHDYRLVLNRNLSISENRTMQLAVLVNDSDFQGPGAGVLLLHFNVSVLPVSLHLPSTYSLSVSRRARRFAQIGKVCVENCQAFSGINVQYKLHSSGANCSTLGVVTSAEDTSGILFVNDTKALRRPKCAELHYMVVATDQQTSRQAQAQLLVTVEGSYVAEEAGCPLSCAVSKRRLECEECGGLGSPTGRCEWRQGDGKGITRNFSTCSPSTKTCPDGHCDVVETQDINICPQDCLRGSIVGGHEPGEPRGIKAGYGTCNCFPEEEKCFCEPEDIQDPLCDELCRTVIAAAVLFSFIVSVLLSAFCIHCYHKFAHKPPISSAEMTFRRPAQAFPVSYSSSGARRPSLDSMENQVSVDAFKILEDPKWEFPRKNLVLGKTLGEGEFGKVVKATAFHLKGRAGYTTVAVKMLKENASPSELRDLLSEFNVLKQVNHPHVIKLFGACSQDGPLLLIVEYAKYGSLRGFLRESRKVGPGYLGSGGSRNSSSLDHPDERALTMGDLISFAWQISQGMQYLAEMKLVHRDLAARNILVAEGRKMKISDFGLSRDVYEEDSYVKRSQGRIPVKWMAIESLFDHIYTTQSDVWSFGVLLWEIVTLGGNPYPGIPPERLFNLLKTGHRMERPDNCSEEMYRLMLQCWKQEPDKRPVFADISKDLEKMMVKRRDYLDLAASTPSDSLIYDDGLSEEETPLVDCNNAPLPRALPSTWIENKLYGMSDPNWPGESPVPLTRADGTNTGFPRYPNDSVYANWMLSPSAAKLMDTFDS

Sequence of Platelet-derived growth factor receptor beta (Homo sapiens) (P09619 whole entry): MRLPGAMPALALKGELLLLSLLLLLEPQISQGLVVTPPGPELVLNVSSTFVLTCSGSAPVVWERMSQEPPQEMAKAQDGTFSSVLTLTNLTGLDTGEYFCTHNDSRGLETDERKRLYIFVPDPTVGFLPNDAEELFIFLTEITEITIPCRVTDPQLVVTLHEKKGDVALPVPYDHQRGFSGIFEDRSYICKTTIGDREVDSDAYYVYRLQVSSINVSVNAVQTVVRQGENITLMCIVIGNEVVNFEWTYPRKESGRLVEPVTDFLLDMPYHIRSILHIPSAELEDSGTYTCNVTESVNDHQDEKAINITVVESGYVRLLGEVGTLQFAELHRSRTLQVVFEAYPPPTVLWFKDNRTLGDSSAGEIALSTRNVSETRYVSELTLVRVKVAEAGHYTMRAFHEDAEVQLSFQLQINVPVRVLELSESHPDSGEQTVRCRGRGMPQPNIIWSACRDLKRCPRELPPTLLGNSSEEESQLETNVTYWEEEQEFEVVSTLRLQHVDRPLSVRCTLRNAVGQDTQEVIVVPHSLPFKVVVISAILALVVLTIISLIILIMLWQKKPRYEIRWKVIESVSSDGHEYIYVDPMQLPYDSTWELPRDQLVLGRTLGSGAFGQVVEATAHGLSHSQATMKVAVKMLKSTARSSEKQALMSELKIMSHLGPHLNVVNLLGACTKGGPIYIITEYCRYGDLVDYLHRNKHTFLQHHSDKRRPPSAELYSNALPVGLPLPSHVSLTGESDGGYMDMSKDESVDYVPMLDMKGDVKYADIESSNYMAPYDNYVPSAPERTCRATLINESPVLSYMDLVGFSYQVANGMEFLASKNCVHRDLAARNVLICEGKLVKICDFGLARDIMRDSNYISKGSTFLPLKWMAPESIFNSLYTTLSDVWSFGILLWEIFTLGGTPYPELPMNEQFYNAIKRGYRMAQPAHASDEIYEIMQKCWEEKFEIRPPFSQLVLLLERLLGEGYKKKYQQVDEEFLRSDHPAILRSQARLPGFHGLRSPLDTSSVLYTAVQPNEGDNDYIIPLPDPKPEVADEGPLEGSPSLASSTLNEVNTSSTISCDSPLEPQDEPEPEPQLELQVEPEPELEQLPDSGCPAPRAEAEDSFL
Sequence of Protein-tyrosine kinase 2-beta (Homo sapiens) (Q14289 whole entry, looked up): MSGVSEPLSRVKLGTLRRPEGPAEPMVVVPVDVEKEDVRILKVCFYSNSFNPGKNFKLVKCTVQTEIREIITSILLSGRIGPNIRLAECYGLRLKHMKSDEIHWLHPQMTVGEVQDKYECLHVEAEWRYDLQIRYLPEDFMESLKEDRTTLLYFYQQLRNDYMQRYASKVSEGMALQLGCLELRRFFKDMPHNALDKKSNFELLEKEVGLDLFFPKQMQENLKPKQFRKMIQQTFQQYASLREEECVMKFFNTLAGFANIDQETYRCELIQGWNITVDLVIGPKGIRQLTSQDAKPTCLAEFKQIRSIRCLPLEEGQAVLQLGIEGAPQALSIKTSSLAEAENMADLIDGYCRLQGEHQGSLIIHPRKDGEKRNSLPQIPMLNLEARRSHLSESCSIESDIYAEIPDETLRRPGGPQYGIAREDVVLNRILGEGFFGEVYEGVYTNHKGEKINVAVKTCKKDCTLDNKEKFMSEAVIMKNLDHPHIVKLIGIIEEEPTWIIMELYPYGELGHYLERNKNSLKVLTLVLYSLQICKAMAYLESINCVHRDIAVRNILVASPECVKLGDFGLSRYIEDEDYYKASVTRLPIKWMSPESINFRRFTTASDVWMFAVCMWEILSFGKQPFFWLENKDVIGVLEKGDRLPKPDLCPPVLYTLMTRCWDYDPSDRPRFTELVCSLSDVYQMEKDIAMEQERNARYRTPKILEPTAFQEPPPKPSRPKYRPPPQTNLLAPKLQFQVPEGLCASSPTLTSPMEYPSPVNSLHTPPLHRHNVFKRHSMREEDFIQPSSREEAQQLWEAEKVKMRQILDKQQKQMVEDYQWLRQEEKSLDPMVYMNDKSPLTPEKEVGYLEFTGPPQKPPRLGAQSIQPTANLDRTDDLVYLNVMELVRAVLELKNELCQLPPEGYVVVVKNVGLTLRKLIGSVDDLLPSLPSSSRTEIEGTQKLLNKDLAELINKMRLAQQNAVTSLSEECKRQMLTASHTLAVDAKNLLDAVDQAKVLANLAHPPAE
Sequence of Tyrosine-protein kinase FRK (Homo sapiens) (P42685 whole entry): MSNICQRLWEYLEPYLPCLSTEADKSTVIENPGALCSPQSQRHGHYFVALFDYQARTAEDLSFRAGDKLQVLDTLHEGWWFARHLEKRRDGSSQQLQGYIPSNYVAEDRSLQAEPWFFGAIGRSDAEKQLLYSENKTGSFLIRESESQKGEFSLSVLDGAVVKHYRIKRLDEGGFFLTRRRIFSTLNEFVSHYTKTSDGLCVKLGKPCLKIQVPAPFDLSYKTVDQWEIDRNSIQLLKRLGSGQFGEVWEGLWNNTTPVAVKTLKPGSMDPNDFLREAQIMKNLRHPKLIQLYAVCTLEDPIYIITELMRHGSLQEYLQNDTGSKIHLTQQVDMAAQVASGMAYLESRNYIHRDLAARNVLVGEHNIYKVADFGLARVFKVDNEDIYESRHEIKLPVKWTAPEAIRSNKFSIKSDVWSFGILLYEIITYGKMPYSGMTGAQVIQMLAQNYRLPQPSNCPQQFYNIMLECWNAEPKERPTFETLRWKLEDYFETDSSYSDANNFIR
Sequence of Proto-oncogene tyrosine-protein kinase receptor Ret (Homo sapiens), P07949 [V804L] (P07949 whole entry V804L): as the sequence (P07949 whole entry Y791F) above, with F791Y, V804L counted along it
Sequence of Proto-oncogene tyrosine-protein kinase receptor Ret (Homo sapiens) (P07949 whole entry): as the sequence (P07949 whole entry Y791F) above, with F791Y counted along it

Row | Compound | inhibition [1] | inhibition [2] | inhibition [3] | inhibition [4] | inhibition [5] | inhibition [6] | inhibition [7] | inhibition [8] | inhibition [9] | inhibition [10]
1 | CCOc1ccc2c(-c3ccnc(Nc4cc(OC)cc(C(F)(F)F)c4)n3)cnn2n1 | 29.3% | -0.17% | -0.61% | 4.61% | 21.2% | 2.73% | 13.2% | 1.94% | 5.01% | 2.94%
2 | O=C1Nc2ccccc2/C1=C1\CCc2cc(O)ccc21 | 47.9% | 2.6% | 3.64% | 18.3% | 44% | 23% | 66.3% | 36.1% | 73.6% | 25.8%
3 | CS(=O)(=O)CCNCc1ccc(-c2ccc3ncnc(Nc4ccc(OCc5cccc(C(F)(F)F)c5)cc4)c3c2)o1 | 13.6% | 2.67% | 3.25% | 1.85% | 12.6% | 3.22% | 2.84% | 3.51% | 7.73% | 5.55%
4 | Cc1c2ccc(N(C)c3ccnc(Nc4cccc(S(N)(=O)=O)c4)n3)cc2nn1C | 79.2% | 10.4% | 46.1% | 10.9% | 39% | 44.6% | 77.5% | 10.1% | 37.3% | 60.6%
5 | Cc1nnc(-c2cccc(-c3ccc(C(=O)NCC4CC4)cc3)c2)o1 | 8.15% | 1.96% | 3.45% | 12.3% | 9.85% | 4.13% | 7.32% | 4.63% | 16.7% | 5%
6 | Fc1ccc(Nc2nccc(-c3c(-c4ccc(C(F)(F)F)cc4)nn4ncccc34)n2)cc1F | 3.62% | 0.45% | 0.39% | 4.12% | 9.36% | 4% | 6.84% | 1.24% | -1.13% | 5.34%
7 | COc1c(C(N)=O)cc(-c2ccc(Cl)cc2)cc1-c1ccc(S(N)(=O)=O)cc1 | 1.5% | 2.55% | 3.5% | 5.92% | 12.1% | 2.82% | 4.87% | 6.61% | 9.45% | 6.18%
8 | CCN1CCC(C(=O)Nc2n[nH]c3nnc(-c4cccc(F)c4F)cc23)CC1 | 4.95% | 0.31% | 1.25% | -2.3% | 1.39% | 2.54% | -1.84% | 4.84% | 8.91% | 3.29%
9 | COc1ccc(Nc2ncc(-c3ccccc3)o2)cc1OC | 68% | -0.09% | 4.33% | -5.6% | 1.04% | 6.8% | 23.1% | 4.53% | 17.1% | 6.85%
10 | Nc1nccc(-c2c(-c3ccc(F)cc3)ncn2C2CCNCC2)n1 | 32% and 25.6% | 0.53% and 0.26% | 1.84% and 3.88% | -6.28% and 0.77% | -3.71% and 3.63% | -0.37% and 2.86% | 14.1% and 4.3% | 0.39% and 2.71% | 9.24% and 2.58% | 0.26% and 3.84%
11 | CNC(=O)c1sc(-n2cnc3cc(OC)c(OC)cc32)cc1OCc1ccccc1C(F)(F)F | 44.2% | 1.48% | 3.75% | -3.85% | 0.13% | 1.78% | 9.67% | 6.14% | 11.4% | 8.02%
12 | N#Cc1cccc(Nc2ncc(-c3ccccc3)o2)c1 | 26.1% | 0.92% | 3.54% | 1.87% | 7.64% | 2.14% | 3.79% | 0.71% | 14.4% | 0.39%
13 | COC(=O)Nc1nc2cc(Oc3ccc(NC(=O)Nc4ccccc4)cc3)ccc2[nH]1 | 20.8% | 1.73% | 1.93% | -1.17% | 6.99% | 11.1% | 26.6% | 8.3% | 13.8% | 15.3%
14 | Cc1ccc(-c2cc3c(NC(=O)C4CC4)ncnc3o2)cc1 | 24.5% | 2.14% | 0.91% | 9.96% | 10.2% | 8.44% | 27.6% | 6.9% | 13.6% | 8.23%
15 | NS(=O)(=O)c1cccc(N/C=C2\C(=O)Nc3ccccc32)c1 | 22.3% | 3.47% | 5.58% | 14.1% | 27.4% | 7.9% | 30.6% | 11% | 48.6% | 10.1%
16 | CS(=O)(=O)Nc1ccc(-c2cc(-c3ccccc3)cc(C(N)=O)c2N)cc1 | 9.4% | -0.3% | 1.63% | 3.11% | 8.02% | -0.09% | 2.84% | 2.01% | 2.99% | 4%

Row | Compound | inhibition [1] | inhibition [2] | inhibition [3] | inhibition [4] | inhibition [5] | inhibition [6] | inhibition [7] | inhibition [8] | inhibition [9] | inhibition [10]
17 | c1ccc(-c2n[nH]cc2-c2ccnc(-c3ccc(OCCn4ccnc4)cc3)c2)nc1 | 65.6% | 1.69% | 2.79% | 2.99% | 3.76% | 2% | 9.49% | 2.75% | 13.2% | 2.44%
18 | CNC(=O)c1ncccc1Nc1nc(Nc2cc3c(cc2OC)CCCN3C(=O)CN(C)C)nc2[nH]ccc12 | 27.1% | 2.49% | 2.98% | 37.8% | 95.7% | 7.39% | 9.1% | 7.91% | 20.4% | 7.98%
19 | CNC(=O)c1cncc(/C=C/c2ccccc2C)c1 | 20.1% | 1.01% | 1.8% | 5.28% | 5.23% | 3.93% | 6.36% | 5.6% | 11.8% | 2.57%
20 | OCCCNc1nccc(-c2c(-c3ccc(F)cc3)nn3cc(C(F)(F)F)ccc23)n1 | 14.4% | 0.71% | 1.35% | 3.13% | 7.75% | 4.24% | 11.4% | 1.59% | 3.05% | 6.39%
21 | CC1(C)CC(n2cnc(-c3ccc(F)cc3)c2-c2ccnc(N)n2)CC(C)(C)N1 | 5.35% | 0.92% | 1.66% | 4.26% | 3.23% | -0.92% | -0.44% | 2.21% | 2.81% | 1.42%
22 | Fc1cccc(COc2ccc(Nc3ncncc3C#Cc3ccccc3)cc2Cl)c1 | 8.55% | 1.23% | 1.62% | 13.9% | 15.1% | -0.25% | 5.48% | 5.31% | 11.9% | 5.33%
23 | COc1ccc2ncn(-c3cc(O[C@H](C)c4ccccc4C(F)(F)F)c(C(N)=O)s3)c2c1 | 37.5% | -0.74% | 1.39% | -4.13% | -9.62% | 1.52% | 4.27% | 3.57% | 3.91% | 2.46%
24 | CC1=C(C(=O)Nc2ccc3[nH]ncc3c2)C(c2ccc(F)cc2)N=C(c2ccc(C(F)(F)F)nc2)N1 (stereo not given) | 5.78% | -0.24% | 1.73% | 6.19% | 8.2% | 7.82% | 38.6% | 5.19% | 26.6% | 9.49%
25 | CS(=O)(=O)CCNCc1ccoc1-c1ccc2ncnc(Nc3ccc(OCc4ccccc4)cc3)c2c1 | 5.15% | -0.85% | 0.98% | 0.12% | 1.57% | 3.73% | 0.18% | 8.41% | 9.53% | 4.19%
26 | COc1ccccc1-c1cc(/C=C2\C(=O)Nc3ncc(Br)cc32)cc(Br)c1O | 11.6% | 0.6% | 2.12% | 15.6% | 39.1% | 2.23% | 11.1% | 9.25% | 12% | 12.6%
27 | CN1CCC(n2cnc(-c3ccc(F)cc3)c2-c2ccnc(NCCO)n2)CC1 | 20.7% | 0.17% | 1.02% | 6.77% | 18% | 1.17% | 1.73% | 4.71% | 10.8% | 5.21%
28 | COC(=O)Nc1nc2ccc(Oc3ccc(NC(=O)Nc4cc(C(F)(F)F)ccc4F)cc3)cc2s1 | 55.9% | 0.62% | 4.14% | 1.98% | 6.74% | 86.7% | 88.4% | 67.3% | 84.6% | 78.9%
29 | O=C(O[C@H]1CN[C@H](C#Cc2cc3ncnc(Nc4ccc(OCc5cccc(F)c5)c(Cl)c4)c3s2)C1)N1CCOCC1 | 5.35% | 3.74% | 2.3% | 12.3% | 16.8% | 2% | 10.6% | 2.92% | 6.95% | 4.36%
30 | COc1cccc(Nc2nccc(-c3cnn4ncccc34)n2)c1 | 70% | 0.08% | 4.45% | 28.5% | 86.6% | 1.21% | 17.1% | 3.16% | 22.6% | 2.74%
31 | COc1cc(N2CCN(C(C)C)CC2)ccc1Nc1nc(Nc2cccc3ncccc23)c2cc[nH]c2n1 | 8.9% | 0.82% | 1.26% | 15.2% | 93.1% | 4.55% | 3.04% | 7.14% | 14% | 8.29%
